Source: PubChem BioAssay AID1159580 (chemical genetic matrix, 2015)
Screen size: about 5,500 compounds; about 2,000 (36%) were called active. Not shown: some 18% with an inconclusive outcome. Rule as the data show it: active = normalized growth mostly below about 0.91 (no sharp cut-off); inconclusive = no clear call, values can overlap the other calls; inactive = mostly above about 0.92. The list shows a part of the results.

Assay: chemical genetic growth profiling, strain panel (AID 1159580);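 also: tested at 20 µM; growth read once vehicle control cultures reached saturation at 30 °C; 1 = growth at the plate median or of vehicle wells; lower values mean less growth of the strain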
Settings: growth OD

Measured: normalized growth

COC(=O)CCC(C)[C@H]1CCC2C3C(C[C@H](O)[C@@]21C)[C@@]1(C)CC[C@@H](O)C[C@H]1C[C@H]3O (stereo not given in full)
inactive: S. cerevisiae deletion strains, locus YJR075W, strain HOC1, hits give low values 0.986 | S. cerevisiae deletion strains, locus YKL009W, strain mrt4, hits give low values 1.02 | S. cerevisiae deletion strains, locus YKL068W, hits give low values 1 | S. cerevisiae deletion strains, locus YKL085W, strain MDH1 (second series), hits give low values 1.01 | S. cerevisiae deletion strains, locus YKL085W, strain MDH1, hits give low values 1.01 | S. cerevisiae deletion strains, locus YKL160W, strain elf1, hits give low values 1.03 | S. cerevisiae deletion strains, locus YKR001C, strain vps1, hits give low values 1 | S. cerevisiae deletion strains, locus YKR026C, strain gcn3, hits give low values 1.03 | S. cerevisiae deletion strains, locus YKR091W, strain srl3, hits give low values 1.01 | S. cerevisiae deletion strains, locus YLL001W, strain dnm1, hits give low values 1.03 | S. cerevisiae deletion strains, locus YLL026W, hits give low values 1.01 | S. cerevisiae deletion strains, locus YLL041C, strain sdh2, hits give low values 1.01 | S. cerevisiae deletion strains, locus YLR027C, strain aat2, hits give low values 1.01 | S. cerevisiae deletion strains, locus YLR039C, strain RIC1, hits give low values 1.13 | S. cerevisiae deletion strains, locus YLR058C, strain SHM2, hits give low values 1.01 | S. cerevisiae deletion strains, locus YLR102C, strain apc9, hits give low values 1.03 | S. cerevisiae deletion strains, locus YLR113W, strain HOG1, hits give low values 0.975 | S. cerevisiae deletion strains, locus YLR221C, strain rsa3, hits give low values 1.02 | S. cerevisiae deletion strains, locus YLR258W, strain gsy2, hits give low values 1.03 | S. cerevisiae deletion strains, locus YLR262C, strain YPT6 (second series), hits give low values 1.02 | S. cerevisiae deletion strains, locus YLR262C, strain YPT6, hits give low values 1.09 | S. cerevisiae deletion strains, locus YLR268W, strain sec22, hits give low values 1.01 | S. cerevisiae deletion strains, locus YLR320W, strain mms22, hits give low values 1.04 | S. cerevisiae deletion strains, locus YLR330W, strain CHS5, hits give low values 1.01 | S. cerevisiae deletion strains, locus YLR342W, strain FKS1 (second series), hits give low values 1.02 | S. cerevisiae deletion strains, locus YLR342W, strain FKS1, hits give low values 1.01 | S. cerevisiae deletion strains, locus YLR357W, strain rsc2, hits give low values 1.03 | S. cerevisiae deletion strains, locus YLR370C, strain arc18, hits give low values 1.01 | S. cerevisiae deletion strains, locus YLR371W, strain rom2, hits give low values 1.02 | S. cerevisiae deletion strains, locus YLR384C, strain iki3, hits give low values 1 | S. cerevisiae deletion strains, locus YLR418C, strain cdc73, hits give low values 0.932 | S. cerevisiae deletion strains, locus YML016C, strain PPZ1, hits give low values 1.04 | S. cerevisiae deletion strains, locus YML032C, strain rad52, hits give low values 1.01 | S. cerevisiae deletion strains, locus YML120C, strain ndi1, hits give low values 1.02 | S. cerevisiae deletion strains, locus YML124C, strain tub3, hits give low values 1.02 | S. cerevisiae deletion strains, locus YMR058W, strain fet3, hits give low values 1.02 | S. cerevisiae deletion strains, locus YMR078C, strain ctf18, hits give low values 1.04 | S. cerevisiae deletion strains, locus YMR125W, strain sto1, hits give low values 1.03 | S. cerevisiae deletion strains, locus YMR129W, hits give low values 1.01 | S. cerevisiae deletion strains, locus YMR205C, strain PFK2, hits give low values 1.02 | S. cerevisiae deletion strains, locus YMR223W, strain ubp8, hits give low values 0.996 | S. cerevisiae deletion strains, locus YMR231W, strain pep5, hits give low values 1.01 | S. cerevisiae deletion strains, locus YMR263W, strain SAP30, hits give low values 1.01 | S. cerevisiae deletion strains, locus YMR307W, strain GAS1, hits give low values 0.86 | S. cerevisiae deletion strains, locus YNL067W, strain RPL9B, hits give low values 1 | S. cerevisiae deletion strains, locus YNL071W, strain lat1, hits give low values 1.01 | S. cerevisiae deletion strains, locus YNL128W, strain TEP1, hits give low values 1.02 | S. cerevisiae deletion strains, locus YNL153C, strain GIM3, hits give low values 0.988 | S. cerevisiae deletion strains, locus YNL183C, strain NPR1, hits give low values 0.955 | S. cerevisiae deletion strains, locus YNL209W, strain ssb2, hits give low values 1.02 | S. cerevisiae deletion strains, locus YNL233W, strain BNI4, hits give low values 0.957 | S. cerevisiae deletion strains, locus YNL248C, strain rpa49, hits give low values 1.04 | S. cerevisiae deletion strains, locus YNL250W, strain rad50, hits give low values 1.01 | S. cerevisiae deletion strains, locus YNL271C, strain bni1, hits give low values 1.02 | S. cerevisiae deletion strains, locus YNL298W, strain CLA4, hits give low values 0.993 | S. cerevisiae deletion strains, locus YNL307C, strain MCK1, hits give low values 1.03 | S. cerevisiae deletion strains, locus YNL322C, strain KRE1 (second series), hits give low values 1.03 | S. cerevisiae deletion strains, locus YNL322C, strain KRE1, hits give low values 1.02 | S. cerevisiae deletion strains, locus YNR049C, strain mso1, hits give low values 1.01 | S. cerevisiae deletion strains, locus YNR052C, strain pop2, hits give low values 1.01 | S. cerevisiae deletion strains, locus YOL006C, strain TOP1, hits give low values 0.974 | S. cerevisiae deletion strains, locus YOL012C, strain htz1 0.777 | S. cerevisiae deletion strains, locus YOL147C, strain pex11, hits give low values 1.03 | S. cerevisiae deletion strains, locus YOR001W, strain rrp6, hits give low values 0.985 | S. cerevisiae deletion strains, locus YOR061W, strain CKA2, hits give low values 1.04 | S. cerevisiae deletion strains, locus YOR069W, strain VPS5, hits give low values 1.06 | S. cerevisiae deletion strains, locus YOR070C, strain gyp1, hits give low values 0.995 | S. cerevisiae deletion strains, locus YOR080W, strain dia2, hits give low values 1.01 | S. cerevisiae deletion strains, locus YOR083W, strain WHI5, hits give low values 1.03 | S. cerevisiae deletion strains, locus YOR106W, strain vam3, hits give low values 1.01 | S. cerevisiae deletion strains, locus YOR136W, strain idh2, hits give low values 1.02 | S. cerevisiae deletion strains, locus YOR144C, strain elg1, hits give low values 1.02 | S. cerevisiae deletion strains, locus YOR184W, strain ser1, hits give low values 0.986 | S. cerevisiae deletion strains, locus YOR231W, strain MKK1, hits give low values 0.991 | S. cerevisiae deletion strains, locus YOR265W, strain rbl2, hits give low values 1.01 | S. cerevisiae deletion strains, locus YOR270C, strain vph1, hits give low values 0.913 | S. cerevisiae deletion strains, locus YOR290C, strain snf2, hits give low values 0.977 | S. cerevisiae deletion strains, locus YOR316C, strain cot1, hits give low values 1.03 | S. cerevisiae deletion strains, locus YPL051W, strain arl3, hits give low values 1.01 | S. cerevisiae deletion strains, locus YPL078C, strain atp4, hits give low values 1.03 | S. cerevisiae deletion strains, locus YPL106C, strain sse1, hits give low values 1.05 | S. cerevisiae deletion strains, locus YPL240C, strain hsp82, hits give low values 1 | S. cerevisiae deletion strains, locus YPL241C, strain CIN2, hits give low values 1.02 | S. cerevisiae deletion strains, locus YPL256C, strain CLN2, hits give low values 0.981 | S. cerevisiae deletion strains, locus YPR119W, strain clb2, hits give low values 1.03 | S. cerevisiae deletion strains, locus YPR141C, strain kar3, hits give low values 1.03 | S. cerevisiae deletion strains, locus YPR163C, strain tif3, hits give low values 1.03 | S. cerevisiae deletion strains, locus YPR167C, strain met16, hits give low values 1.03 | S. cerevisiae deletion strains, strain wtn01, hits give low values 1.01 | S. cerevisiae strains, strain wild type, hits give low values 1.02
